The source made the active and inactive calls. The calls were made as follows: active = hit-call score of the fitted dose curve at least 0.9, where 1 is the maximum; inactive = score below 0.9.
How the values were obtained:
[1] = Tanguay_ZF_120hpf_MO24: Oregon State University Tanguay Lab 24 Hour Post-fertilization zebrafish Assay for Mortality (AID 2284389)
Outline: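 Embryo death at 24 hpf was recorded as present or absent in Tropical 5D zebrafish, dechorionated at 4 hpf and dosed statically from 6 hpf (28C, 0.64% DMSO); 5 uM trimethyltin chloride served as positive control.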

[2] = Tanguay_ZF_120hpf_DP24: Oregon State University Tanguay Lab 24 Hour Post-fertilization zebrafish Assay for Delayed Development (AID 2284390)
Outline: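 Scored at 24 hpf as a binary present/absent call of delayed development by brightfield, with dead embryos not assessed. Embryos (5D wild type, chorion removed with pronase at 4 hpf) dosed statically from 6 hpf at 28 C in 0.64% DMSO.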

[3] = Tanguay_ZF_120hpf_CRAN: Oregon State University Tanguay Lab 120 Hour Post-fertilization zebrafish Assay for Craniofacial Malformation (AID 2284397)
Outline: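 Scoring of craniofacial malformation as a binary endpoint was done at 120 hpf by brightfield microscopy and was not done in dead embryos. Exposure was static, starting at 6 hpf, in dechorionated wild-type embryos held singly at 28C with 0.64% DMSO final.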

[4] = Tanguay_ZF_120hpf_AXIS: Oregon State University Tanguay Lab 120 Hour Post-fertilization zebrafish Assay for Axial Malformation (AID 2284398)
Outline: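 Scoring was binary (present or absent) for body-axis defects, judged by brightfield imaging at 120 hpf in surviving larvae. Exposure was static at 28C from 6 hpf in chorion-free 5D wild-type embryos, with 0.64% DMSO vehicle.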

[5] = Tanguay_ZF_120hpf_MORT: Oregon State University Tanguay Lab 120 Hour Post-fertilization zebrafish Assay for Mortality (AID 2284399)
Outline: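 Mortality, recorded present/absent via brightfield imaging at 24 and 120 hpf, in 5D zebrafish embryos exposed statically from 6 hpf after pronase chorion removal. Exposure at 28C, 0.64% DMSO vehicle, DMSO baseline.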

[6] = Tanguay_ZF_120hpf_EDEM: Oregon State University Tanguay Lab 120 Hour Post-fertilization zebrafish Assay for Edema Malformation (AID 2284400)
Procedure: Tanguay_ZF_120hpf is a whole embryo, multiplexed endpoint assay using zebrafish larvae exposed for 120 hours post fertilization on a 96-well plate.Tanguay_ZF_120hpf_EDEM is one of one assay component(s) measured or calculated from the Tanguay_ZF_120hpf assay. It is designed to make measurements of zebrafish development as detected with brightfield microscopy of developing zebrafish embryos.Data from the assay component Tanguay_ZF_120hpf_EDEM was analyzed into 1 assay endpoints. This assay endpoint, Tanguay_ZF_120hpf_EDEM, was analyzed in the positive analysis fitting direction relative to DMSO as the negative control and baseline of activity. […]
Zebrafish husbandry: Tropical 5D wild-type adult zebrafish were housed in at an approximate density of 1000 per 100 gallon tank at the Sinnhuber Aquatic Research Laboratory, Oregon State University, Corvallis, OR. […] At 24 hpf, embryos were assessed for photomotor response using a custom photomotor response analysis tool (PRAT) and for developmental toxicity endpoints (MO24: mortality at 24 hpf, DP: developmental progression, SM: spontaneous movement, and NC: notochord distortion). At 120 hpf, locomotor activity was measured using Viewpoint Zebralab and assessed for 13 endpoints. […] If mortality occurred for an embryo (at either 24 or 120 hpf), the non-mortality endpoints were not measured.

[7] = Tanguay_ZF_120hpf_MUSC: Oregon State University Tanguay Lab 120 Hour Post-fertilization zebrafish Assay for Muscle Malformation (AID 2284401)
Outline: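 Scored as a binary brightfield endpoint at 120 hpf, fitted versus DMSO. Single dechorionated wild-type (Tropical 5D) zebrafish embryos per well, statically exposed at 28C from 6 hpf onward with final DMSO 0.64%.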

[8] = Tanguay_ZF_120hpf_BRN: Oregon State University Tanguay Lab 120 Hour Post-fertilization zebrafish Assay for Brain Region Malformation (AID 2284402)
Outline: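 Binary brightfield scoring of brain malformation at 120 hpf in 5D wild-type larvae, chorion removed with pronase at 4 hpf. Static exposure began at 6 hpf, 28C, sealed plates, DMSO 0.64% (vol/vol) as vehicle baseline.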

[9] = Tanguay_ZF_120hpf_TCHR: Oregon State University Tanguay Lab 120 Hour Post-fertilization zebrafish Assay for Touch Responsive (AID 2284403)
Outline: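 Binary touch-response calls are made at 120 hpf in 5D wild-type zebrafish larvae. These larvae were dechorionated with pronase and exposed singly from 6 hpf in sealed, dark plates at 28 °C with 0.64% DMSO final; dead embryos are excluded.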

[10] = Tanguay_ZF_120hpf_ANY: Oregon State University Tanguay Lab 120 Hour Post-fertilization zebrafish Assay for Any Mortality and Malformation (AID 2284404)
Outline: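 Dechorionated Tropical 5D wild-type embryos, one per well from 6 hpf, static exposure in sealed, dark plates at 28C until 120 hpf, 0.64% DMSO final. Brightfield scoring of mortality and malformations as binary presence/absence, pooling 13 morphology endpoints.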

Measured: AC50

CCNS(=O)(=O)C(F)(F)C(F)(F)C(F)(F)C(F)(F)C(F)(F)C(F)(F)C(F)(F)C(F)(F)F
active: [3] 75.6 µM | [4] 70.1 µM | [6] 62.9 µM | [10] 62.1 µM
inactive: all other assays above

From PubChem BioAssay (EPA / NIEHS)
